In the library only some 1.8% were active in any assay of this set; here they are far more common.
IEC-6 tox: cytotoxicity in IEC-6 intestinal epithelial cells, primary screen, cytotoxicity control for KLF5 inhibitor project, cell-based, luminescence; 290,000 compounds, 0.78% hits; IEC-6 cytotoxicity, luminescence viability; inhibition, % at 5 µM; in the data active = inhibition above about 22%
KLF5 inhibitor: KLF5 expression inhibitors, primary screen, DLD-1 cells, luminescence. 290,000 compounds, 0.23% hits. inhibition, % at 5 µM. AID 1700, 2009. DLD-1 KLF5 promoter-luciferase reporter;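 active = inhibition above a per-plate limit of that plate's mean compound inhibition plus 3 SD, cut at about 60% in these data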;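 note: higher means less KLF5 promoter-driven luciferase light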
Ba/F3 V617F tox: reduced viability of JAK2V617F-dependent Ba/F3 cells, primary screen, JAK2V617F inhibitor project, cell-based, Ba/F3 EpoR-JAK2V617F, luminescence | ATP luminescence | inhibition, % at 5.6 µM | 220,000 compounds, 1.1% hits | AID 1446, 2008;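 active = inhibition above the campaign mean plus 3 SD over all tested compounds, cut at about 24% in these data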;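 note: cytokine-independent growth of Ba/F3 cells driven by EpoR plus mutant JAK2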
APP 5UTR inh: inhibitors of APP translation via 5'UTR reporter, primary screen, APP 5'UTR luciferase, SH-SY5Y cells; 190,000 compounds, 0.82% hits; inhibition, % at 2 µM; SH-SY5Y APP 5'UTR-luciferase reporter, luminescence;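 active = inhibition above a set limit, derived from the sample mean plus 3 SD, cut at about 45% in these data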
BaF3 parental: parental Ba/F3 cell viability inhibition, counter-screen for JAK2V617F inhibitor project, murine pro-B, CellTiter-Glo luminescence. CellTiter-Glo ATP luminescence. inhibition, % at 5.6 µM. 220,000 compounds, 1.1% hits;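 active = inhibition above a per-campaign cutoff, the mean inhibition of all tested compounds plus 3 SD, cut at about 27% in these data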
Large screens that a line does not name were inactive; ! = repeats disagree.

Cn1cccc1/C=N/NC(=O)c1cc(-c2cccs2)nc2ccccc12	APP 5UTR inh 47
CCN1CCN(C(c2ccc(C(F)(F)F)cc2)c2ccc3cccnc3c2O)CC1 (stereo unspecified)	none (no result: Ba/F3 V617F tox, APP 5UTR inh, BaF3 parental)
Cc1ccc(-c2csc(=Nc3cccnc3)n2CCCN2CCCC2=O)cc1C	Ba/F3 V617F tox 64, BaF3 parental 54
COc1ccc(C2=NN(C(=O)CSc3nc4ccccc4s3)C(c3ccc(F)cc3)C2)cc1 (stereo unspecified)	APP 5UTR inh 80.9
Cc1cc2nccc(-c3cccnc3)n2n1	none
Cc1cc(O)c(C(C)C)cc1NC(=O)c1ccccc1Cl	APP 5UTR inh 45.2
O=C(Nc1sc2c(c1C(=O)c1ccccc1)CCCC2)c1cccnc1	none
CCOc1ccc(Br)cc1S(=O)(=O)N1CC(C)OC(C)C1 (stereo unspecified)	none
C/C(=C\C=C(C#N)C#N)c1cc(C#N)c(N)o1	none
O=C(Nc1cccc(NC(=O)C2CCCO2)c1)c1ccco1 (stereo unspecified)	none
CCOC(=O)c1c(C)nc2sc(C(N)=O)c(N)c2c1-c1ccc(OC)cc1	APP 5UTR inh 64
C[C@@H](NC(=O)[C@@H]1Cc2ccccc2CN1)C(=O)Nc1ccc2c(c1)OCCO2	none (no result: Ba/F3 V617F tox, APP 5UTR inh, BaF3 parental)
O=C(COc1ccccc1Cl)N1CCN(c2ccc(F)cc2)CC1	BaF3 parental 93
CC1=C(C(=O)Nc2ccccc2F)C(c2ccsc2)C2=C(CC(C)(C)CC2=O)N1 (stereo unspecified)	none
Oc1ccc(-c2n[nH]c(C(F)(F)F)c2-c2ccccc2)c(O)c1	Ba/F3 V617F tox 55.8, BaF3 parental 77.9
Cc1noc(C)c1S(=O)(=O)N1CCC(C(=O)NCCN2CCC(C)CC2)CC1	APP 5UTR inh 61
O=C(CCc1ccccc1)Nc1cc(Cl)ccc1O	BaF3 parental 29
C[C@@H]1NC(=O)[C@H](CCC(=O)O)NC(=O)c2cc([N+](=O)[O-])cc(F)c2NCCC[C@@H](C(N)=O)NC1=O	none
Cc1ccc(-c2c[n+](CC(=O)Nc3ccc(C)cc3C)c3n2CCC3)cc1	none (no result: APP 5UTR inh)
COc1ccc(N2CC(C(=O)N/N=C/c3ccc(C)cc3)CC2=O)cc1 (stereo unspecified)	APP 5UTR inh 83
CCOC(=O)c1c(C)nc2sc(C(=O)Nc3ccc(OC)cc3)c(N)c2c1-c1ccc(OC)cc1	none
CCOc1ccc(NC(=S)N(CCOC)C(C)c2ccco2)cc1 (stereo unspecified)	none (no result: APP 5UTR inh)
Cc1ccccc1CC1(CO)CCCN(Cc2c(C)nn(C)c2Cl)C1 (stereo unspecified)	BaF3 parental 80
CCOc1ccc(C(O)(CCC(C)C)C(CN2CCOCC2)c2ccccc2)cc1 (stereo unspecified)	none (no result: Ba/F3 V617F tox, APP 5UTR inh, BaF3 parental)
CCOc1ccccc1CN1CCN(CCCc2ccccc2)CC1CCO (stereo unspecified)	none (no result: Ba/F3 V617F tox, APP 5UTR inh, BaF3 parental)
CCCc1nc(C)cc(N2CCN(c3ccccc3)CC2)n1	none (no result: Ba/F3 V617F tox, APP 5UTR inh, BaF3 parental)
O=C(CS(=O)c1ccc(C(F)(F)F)cc1[N+](=O)[O-])Oc1ccccc1 (stereo unspecified)	Ba/F3 V617F tox 53.1, BaF3 parental 47.8
O=C(COC(=O)C1CCN(S(=O)(=O)c2cccc3cccnc23)CC1)c1ccccc1	Ba/F3 V617F tox 28.6, BaF3 parental 63.5
COCCNC(=O)CN1CCC(NC(=O)c2ccco2)CC1	BaF3 parental 46
N#CC1=C(SCC(=O)c2ccccc2)NC2=C(C(=O)CCC2)C1c1ccco1 (stereo unspecified)	Ba/F3 V617F tox 46.6, APP 5UTR inh 68.4, BaF3 parental 36.1
CC(C)NC(=O)Cn1cc(C(=O)COc2ccccc2)c2ccccc21	none
COC(=O)c1c(C)[nH]c(-c2csc(N)n2)c1C	BaF3 parental 51
COc1ccc(C(=O)CSc2nnc(-c3ccco3)n2C)cc1	none
Cc1ccc(OCc2cc(C(=O)Nc3ccccc3)oc2C)cc1	none
COc1ccccc1N1CCN(C(=O)c2ccc(S(=O)(=O)N3CCCCCC3)cc2)CC1	BaF3 parental 94
Cc1cc(NC(=O)CCC(=O)N(Cc2ccco2)C2(C(=O)NC3CCCCC3)CCN(C)CC2)no1	BaF3 parental 89
CC(=O)Nc1ccc(C(=O)NCC2(N3CCCCC3)CCCCC2)cc1	none (no result: Ba/F3 V617F tox, APP 5UTR inh, BaF3 parental)
OC(COc1ccc(CNCc2cccnc2)cc1)CN1CCc2ccccc2C1 (stereo unspecified)	none
CCC(O)CNc1nc(SC)nc2sc3c(c12)CCN(C)C3 (stereo unspecified)	BaF3 parental 57
S=C(Nc1ccccc1)N1CCCN1c1ccccc1	Ba/F3 V617F tox 24.1, BaF3 parental 30.5 (no result: APP 5UTR inh)
CC(CN1CCCCC1)OC(=O)c1ccc(Cl)cc1 (stereo unspecified)	none
CCc1nc2c(c(=O)c3ccccc3n2C)c(=O)n1CCc1ccc(OC)cc1	IEC-6 tox 26
O=C(CSc1nnc(-c2ccco2)c(-c2ccco2)n1)Nc1ccccc1	APP 5UTR inh 50
COC(=O)C1=C(C(=O)OC)C(c2ccccc2O)c2sc(=O)[nH]c2S1 (stereo unspecified)	none
CCC1=Nc2cc(C(=O)NCc3ccco3)ccc2Sc2ccccc21	IEC-6 tox 36, Ba/F3 V617F tox 30, APP 5UTR inh 50, BaF3 parental 32
O=C(Nc1cccc2ccccc12)c1cc2c(cc1Br)OCO2	none (no result: APP 5UTR inh)
CS(=O)(=O)N1CCc2cc(NC(=O)c3ccc(Cl)cc3Cl)ccc21	none
CC(C)CCNC(=O)CCc1nnc(COc2ccccc2)o1	BaF3 parental 81
N#Cc1c(-c2ccc(Cl)cc2)c2c([nH]c1=O)-c1ccccc1OC2	BaF3 parental 51.1 (no result: APP 5UTR inh)
COC(=O)c1ccccc1NC(=O)CNCCc1ccc(OC)c(OC)c1	none (no result: Ba/F3 V617F tox, APP 5UTR inh, BaF3 parental)
O=C(N/N=C/c1ccc[nH]1)c1cc(-c2cccs2)nc2ccccc12	none
Oc1ccccc1C(Nc1nccs1)c1ccc2cccnc2c1O (stereo unspecified)	none (no result: APP 5UTR inh)
Cc1c(Cl)cnc(NC(=O)COC(=O)c2cc3c(s2)CCC(C)C3)c1Cl (stereo unspecified)	none
CSCCC(=O)Nc1nc(-c2ccccn2)cs1	none
COc1ccc(CCNC(=O)c2nonc2N)cc1OC	BaF3 parental 69
CN1/C(=C/C(=S)NC(=O)C2CCC2)C(C)(C)c2ccccc21	BaF3 parental 30
CNC(=S)N/N=C(\C)c1ccc(N2CCOCC2)cc1	Ba/F3 V617F tox 96, BaF3 parental 41
COc1ccc(-c2c[n+](CC(=O)N3c4ccccc4Sc4ccccc43)c3n2CCC3)cc1	none (no result: APP 5UTR inh)
COc1cc(-c2nc3n(n2)C(c2ccncc2)C2=C(CCCC2=O)N3)cc(OC)c1OC (stereo unspecified)	none
COc1cc(C(=O)N/N=C/c2ccc(OC(=O)N3CCOCC3)cc2)cc(OC)c1OC	APP 5UTR inh 61
Nc1ccccc1-c1nc2ccccc2[nH]c1=O	none (no result: Ba/F3 V617F tox, APP 5UTR inh, BaF3 parental)
Cc1oc2c(CN3CCCC3)c(O)ccc2c(=O)c1-c1ccc(Cl)cc1	none
